Records with an inconclusive call do not appear. The source made the active and inactive calls. The call rests on the fitted dose curve; in most records, active means well fitted inhibition curve with a large enough effect; inconclusive means small, poorly fitted or top-dose-only effect; inactive means flat fitted curve, though single readings scatter. Where a SMILES comes first, the peptide text is derived from it. Bridges are numbered along the chain shown (N, C = ends). [ ]: non-standard residue; d: D form. NMeY = CN[CH](Cc1ccc(O)cc1)C(=O)O
Columns and labels:
[1] = test system: HaCat; assay: Cytotoxic Profiling of Annotated Libraries Using Quantitative High-Throughput Screening (AID 1296008); details: Five cell lines viability, CellTiter-Glo ATP luminescence, 48-72 h; max response: hits give low values; on max response: on the % scale 0 is the no-effect control and ±100 the full control effect
How it was run: (§1)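 Compounds were pin-transferred onto cells and incubated 48 or 72 hr at 37 degree Celsius, 95% humidity. CellTiter-Glo was added, plates sat 10 min at room temperature, then ATP-coupled luminescence was imaged as the viability read-out.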

[2] = test system: KB-3-1; assay: as above; details: Five cell lines viability, CellTiter-Glo ATP luminescence, 48-72 h; max response: hits give low values
How it was run: as §1

[3] = test system: NIH3T3; assay: as above; details: Five cell lines viability, CellTiter-Glo ATP luminescence, 48-72 h; max response: hits give low values
How it was run: as §1

[4] = test system: HACAT; assay: qHTS assay to identify novel small-molecules to repurpose for Merkel cell carcinoma treatment (AID 1296009); details: MCC and control cell lines, CellTiter-Glo viability, 72 h; series mostly up to 44.8 µM
How it was run: (§2)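 Luminescence from CellTiter-Glo, read 10 min after addition at room temperature, reported viability following a 72 hr, 37 degree celsius treatment with NPC or MIPE compounds in titration; values normalized to plate controls.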

[5] = test system: NIH3T3; assay: as above; details: MCC and control cell lines, CellTiter-Glo viability, 72 h; at 44.8 µM (top of the series) unless noted
How it was run: as §2
Further: nearly all actives have a fitted effect of over 60% in size.

C=C(C(=O)O)C1CCC2(C)CCCC(C)(O)C2C1 (centres undefined)
inactive: outcome [1] | outcome [2] | outcome [3] | Potency [4] | outcome [5]

CN(C)C(=O)NC1CCC(CCN2CCN(c3cccc(Cl)c3Cl)CC2)CC1 (centres undefined)
inactive: outcome [1] | max response [2] -7.32% | max response [3] -6.34% | outcome [4] inactive [at 9.27 µM]

OCc1ccc(O[C@@H]2O[C@H](CO)[C@@H](O)[C@H](O)[C@H]2O)cc1
inactive: outcome [1] | max response [2] -3.37% | max response [3] 2.54% | Potency [4]

CC(=O)O[C@@H]1[C@H](O[C@@H]2O[C@@H](CO)[C@H](O)[C@H]2O)[C@@H](O[C@@H]2O[C@@H](C)[C@H](O[C@@H]3OC[C@@H](O)[C@H](O)[C@H]3O)[C@@H](O)[C@H]2O)[C@H](OC(=O)[C@]23CCC(C)(C)C[C@H]2C2=CCC4[C@@]5(C)CC[C@H](O[C@@H]6O[C@H](C(=O)O)[C@@H](O)[C@H](O)[C@H]6O[C@@H]6O[C@H](CO)[C@H](O)[C@H](O)[C@H]6O)[C@@](C)(C=O)C5CC[C@@]4(C)[C@]2(C)CC3)O[C@@H]1C (some centres undefined)
inactive: outcome [1] | max response [2] 5.7% | max response [3] 4.82% | outcome [4] inactive [at 9.27 µM]

COc1cc(OC)cc(C(=O)Nc2ccc(Cl)c(-c3nc4ccc(N(C)C)cc4[nH]3)c2)c1
inactive: outcome [1] | max response [2] 2.52% | max response [3] -0.734% | Potency [4]

C=C(C(=O)OC)C1C(O)CC2(C)C(O)CCC(=O)C2C1O (centres undefined)
inactive: outcome [1] | max response [2] 2.14% | max response [3] 3.84% | Potency [4]

Cc1cc(NC(=O)Nc2ccc(F)c(F)c2)n(-c2ccccc2)n1
inactive: outcome [1] | max response [2] 4.72% | max response [3] -11% | Potency [4]

Nc1nc2c(c(N3CCNCC3)n1)CCC1=C2[C@@H]2CCCC[C@@H]2O1
inactive: outcome [1] | max response [2] -5.74% | max response [3] -4.38% | Potency [4]

COc1c2c(c(C)c3c1C(=O)OC3)OC1(C)CC(O)C34OC(OC)(CC(OC(C)=O)C3(C)C1C2)OC4(C)C (centres undefined)
inactive: outcome [1] | max response [2] 1.81% | max response [3] -0.676% | Potency [4]

COc1ccc(-c2cnc3ccc(NCc4ccc(S(N)(=O)=O)cc4)nn23)cc1OC
inactive: outcome [1] | max response [2] -8.36% | max response [3] -14% | Potency [4]

C[C@@H]1O[C@@H](O[C@H]2[C@@H]3C=CO[C@@H](O[C@@H]4O[C@H](CO)[C@@H](O)[C@H](O)[C@H]4O)[C@@H]3[C@@]3(CO)O[C@@H]23)[C@H](OC(=O)/C=C/c2ccccc2)[C@H](O)[C@H]1O
inactive: outcome [1] | outcome [2] | max response [3] -1.15% | Potency [4]

CC(C)=C/C=C\[C@H](C)[C@H]1CC[C@]2(C)C[C@@H]3C(C)=CC(=O)C3/C(CO)=C\C[C@@H]12 (some centres undefined)
inactive: outcome [1] | outcome [2] | max response [3] 3.13% | Potency [4]

CC1=CC(=O)CC(C)(C)[C@H]1/C=C/C(CO)O[C@@H]1O[C@H](CO)[C@@H](O)[C@H](O)[C@H]1O (some centres undefined)
inactive: outcome [1] | outcome [2] | max response [3] -2.41% | Potency [4]

Cc1cc(C)c(CNC(=O)c2cc(-c3ccc(CN4CCOCC4)cc3)cc3c2cnn3C2CCCC2)c(=O)[nH]1
inactive: outcome [1] | max response [2] 8.22% | max response [3] -0.531% | Potency [4]

COc1cc2c(c(OC)c1CC=C(C)C)C[C@H](c1ccc(O)cc1O)CO2
inactive: outcome [1] | outcome [2] | max response [3] 0.487% | Potency [4]

CO/N=C(/C(=O)N[C@@H]1C(=O)N2C(C(=O)O)=C(Cn3ccc(=N)n3CCO)CS[C@H]12)c1csc(N)n1
inactive: outcome [1] | max response [2] -6.11% | outcome [3] | Potency [4] | outcome [5]

C/C=C/c1ccc2c(c1)[C@@H](C)[C@H](c1ccc(O)cc1)O2
inactive: outcome [1] | max response [2] -2.15% | max response [3] 3.14% | Potency [4]

C=C1CCC[C@]2(C)CC[C@@H](C(=C)C(=O)O)[C@H](O)[C@@H]12
inactive: outcome [1] | max response [2] 1.72% | max response [3] -0.289% | Potency [4]

CCC(C)C1NC(=O)C2CCCN2C(=O)C(NC(C)=O)C(C)OC(=O)C(Cc2ccc(OC)cc2)N(C)C(=O)C2CCCN2C(=O)C(C(C)C)NC1=O (centres undefined) (Ac-TPIVP[NMeY](Me); ester 1-C; configuration not given here)
inactive: outcome [1] | max response [2] -2.69% | outcome [3] | Potency [4] | outcome [5] inactive [at 17.4 µM]

CNC(C)C(=O)NC(C(=O)N1CCCC1c1nc(C(=O)c2ccc(F)cc2)cs1)C1CCCCC1 (centres undefined)
inactive: outcome [1] inactive; activator | max response [2] -9.35% | outcome [3] | Potency [4] | outcome [5]

Reference: PubChem BioAssay (NCATS)
